Assay results published in PubChem BioAssay (NCATS).
Records with an inconclusive call do not appear. Activity calls are given as the source filed them. Unless noted, calls come from the whole dose curve; as a rule, active = well fitted curve in the direction sought with a large enough effect; inconclusive = small, poorly fitted or top-dose-only effect, or another doubt; inactive = no such curve, though single readings can be large; an effect the other way counts as inactive or inconclusive.

How the values were obtained:
[1] = target: Lysosomal acid glucosylceramidase (Homo sapiens) (UniProt P04062); assay: Glucocerebrosidase-p2 (AID 348; in the data active = potency below about 10 µM; note: potency is the fitted concentration of half-maximal effect); details: purified GBA, blue fluorogenic substrate, 40 min
Method in brief: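 Normal human glucocerebrosidase (0.2 nM) with blue fluorogenic substrate (80 uM final) in citrate/phosphate pH 5.9 with 10mM sodium taurocholate, 0.01% tween-20; 40 min RT, NaOH/glycine stop; fluorescence Ex 365/Em 440; AC50 from a titration from 0.6 nM upwards.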

[2] = target: Cytochrome P450 1A2 (Homo sapiens) (UniProt P05177); assay: p450-cyp1a2 (AID 410; calls by dose curve;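 note: -100% = full effect of reference inhibitor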); details: recombinant CYP1A2, luciferin-ME demethylation, luminescence; series mostly up to 11.4 µM
Method in brief: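 20nM CYP1A2, 100uM Luciferin-ME (=Km), 100mM KPO4; cpd 10 min RT; +NADPH regen, 60 min RT; stop/detect 20 min; luminescence. Normalized to furafylline 57 uM = full inhibition.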

[3] = Cell Viability - BJ (AID 421; calls by dose curve;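 note: potency is the fitted concentration of half-maximal effect; cells exposed to compound for 40 hours at 37 °C before readout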); details: BJ fibroblast viability, qHTS
Method in brief: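 Cytotoxicity as drop in intracellular ATP (CellTiter-Glo, 20 min RT) after 40 hr compound exposure of BJ fibroblasts at 37 °C. Titrations scaled between DMSO and 100 uM tamoxifen, Hill-fitted for AC50.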

[4] = Cell Viability - Hek293 (AID 427;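 active = compounds whose dose-response curve shows a full or clear partial loss of cell viability, called from curve shape rather than a numeric limit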;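 note: potency is the fitted concentration of half-maximal effect; cells exposed to compound for 40 hours at 37 °C before reading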); details: qHTS
Method in brief: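 Luminescent ATP content (CellTiter-Glo, 20 min at room temperature) was measured after a 40 hr, 37 °C compound exposure of HEK293 cells. AC50 values came from Hill-equation fits of qHTS concentration-response data normalized to DMSO and 100 uM tamoxifen.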

[5] = Cell Viability - HepG2 (AID 433; calls by dose curve;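 note: potency is the fitted concentration of half-maximal effect; potency for ATP loss meaning cytotoxicity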); details: qHTS
Method in brief: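 Read-out is luciferase-based quantitation of cellular ATP as a measure of viable HepG2 cells after 40 h treatment at 37 °C. Signal decrease is scaled between DMSO-only and 100 uM tamoxifen controls, with AC50 fitted by the Hill equation.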

[6] = Cell Viability - MRC5 (AID 434; calls by dose curve;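 note: potency is the fitted concentration of half-maximal effect; cells exposed to compound for 40 hours at 37 °C; potency reflects cytotoxicity seen as loss of intracellular ATP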); details: MRC5 lung fibroblast viability, qHTS
Method in brief: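 AC50 values come from Hill-equation fits of intracellular ATP loss, measured by CellTiter-Glo luminescence. Normal lung fibroblasts (MRC5) had 40 hr compound treatment at 37 C, normalized between DMSO and 100 uM tamoxifen.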

[7] = Cell Viability - SK-N-SH (AID 435; calls by dose curve; note: potency is the fitted concentration of half-maximal effect); details: SK-N-SH neuroblastoma cell viability qHTS
Method in brief: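 Luminescent ATP signal served as the viability read-out after 40 hours of compound treatment of human neuroblastoma SK-N-SH cells. Concentration-response data, scaled between DMSO and 100 uM tamoxifen, gave AC50 values by standard Hill modeling.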

[8] = NFAT Signaling Pathway (AID 444; active = well fitted curve in either direction with a large enough effect, not every such curve was filed as active;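 note: carbachol stimulus at about its EC50 of 1 µM final; % is set by controls: 0 for no effect and ±100 for the full control effect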); details: Jurkat NFAT-bla M1, carbachol, beta-lactamase ratio, 5 h; at 7.69 µM (top of the series) unless noted
Method in brief: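 Read-out: CCF4 FRET ratio (460 nm/530 nm) after 1 h RT dye loading, used for %activity and AC50 from titration series. Cells: Jurkat NFAT-β-lactamase/M1 line, treated with compound plus 1 uM carbachol for 5 h, 37 °C.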

[9] = Stat Signaling Pathway (AID 446; active = well fitted curve in either direction with a large enough effect, not every such curve was filed as active;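 note: ME-180 cervical cancer cells given 40 pM IL-6 alongside compound; SIE-controlled beta-lactamase reporter measured as 460/530 nm FRET emission ratio; % is set by controls: 0 for no effect and ±100 for the full control effect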); details: ME-180 (cervical carcinoma) SIE beta-lactamase reporter, IL-6 stimulated, 5 h; at 7.69 µM (top of the series) unless noted
Method in brief: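 FRET read-out (405 nm excitation, 460/530 nm emission) of a beta-lactamase reporter under a STAT-inducible element in ME-180 cervical carcinoma cells. Cells with compound receive 40 pM IL-6 for 5 h. Values are normalised to AC90 stimulation and AC90 JAK-inhibitor controls.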

[10] = target: Glucocorticoid receptor (Homo sapiens) (UniProt P04150); assay: GR-GFP Redistribution (AID 450;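 active = compounds whose dose series gives a full or clear partial fitted curve of increased nuclear translocation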; note: potency is the fitted concentration of half-maximal effect); details: U2OS GR-GFP nuclear translocation, laser cytometry, 2 h
[11] = target: Glucocorticoid receptor (Homo sapiens) (UniProt P04150); assay: GR-EFC Redistribution (AID 451; calls by dose curve; note: potency is the fitted concentration of half-maximal effect); details: CHO-K1 GR-EFC translocation, beta-gal luminescence, 2 h
Method in brief: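 Translocation of GR-ED fusion to nuclear EA restores b-gal, read by luminescence after 1 h room-temperature detection. Engineered CHO-K1 biosensor cells, 1,000/well, exposed 2 h at 37 C to titrations up to 46 uM final.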

[12] = target: Mitogen-activated protein kinase 10 (Mus musculus) (UniProt Q61831); assay: JNK3 AlphaScreen Assay (AID 530; active = well fitted curve in either direction with a large enough effect, not every such curve was filed as active;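 note: kinase came from lysate of stimulated human HepG2 cells; signal reports phosphorylation of biotinylated GST-cJun 1-79 at Ser73 with 10 µM ATP; % is set by controls: 0 for no effect and ±100 for the full control effect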); details: JNK3 lysate, c-Jun phosphorylation; series mostly up to 11.4 µM
Method in brief: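 Kinase buffer: 20 mM Tris-HCl pH 7.6, 10 mM MgCl2, 1 mM DTT, 0.1 mM Na3VO4, 0.01% Tween-20; ATP 10 uM. Substrate biotin-GST-cJun(1-79), enzyme from activated HepG2 lysates. Detection by Ser73 phospho-antibody AlphaScreen.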

[13] = Cell Viability - N2a (AID 540); details: N2a mouse neuroblastoma cell viability; activity change, negative = cytotoxicity: at 92.2 µM (top of the series);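 note: plate controls were DMSO alone for no effect and tamoxifen control for full effect; nearly all actives have a fitted effect of over 45% in size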
Method in brief: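 N2a mouse neuroblastoma, 1500 cells/well, 5 hr settle; compound 40 hr, 37 °C; CellTiter-Glo 20 min RT; luminescence; Hill-fit AC50.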

[14] = Cell Viability - H-4-II-E (AID 543); details: H-4-II-E rat hepatoma viability; series mostly up to 92.2 µM; note: % is set by controls: 0 for no effect and ±100 for the full control effect; nearly all actives have a fitted effect of over 35% in size
Method in brief: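 qHTS, rat hepatoma H-4-II-E, 1500 cells/well; 40 hr compound exposure, 37 °C; CellTiter-Glo ATP luminescence after 20 min RT; AC50 by standard Hill fit.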

[15] = Cell Viability - SH-SY5Y (AID 544); details: SH-SY5Y neuroblastoma cell viability; viability change, negative = cytotoxic: at 92.2 µM (top of the series); note: nearly all actives have a fitted effect of over 55% in size
Method in brief: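 SH-SY5Y, 1500 cells/well, 5 hr pre-incubation 37 °C; cpd 40 hr 37 °C; CellTiter-Glo 20 min RT; luminescence (ATP) read. qHTS concentration-response, Hill fit → AC50. Tamoxifen, doxorubicin as positive controls.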

[16] = Cell Viability - Renal Proximal Tubule (AID 545); details: renal proximal tubule cells viability, primary cells of rat origin; activity change, negative = cytotoxicity: at 91.7 µM (top of the series); note: nearly all actives have a fitted effect of over 40% in size
Method in brief: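 Luminescent ATP signal (CellTiter-Glo) served as the viability read-out after 40 hr compound exposure of freshly isolated rat proximal tubule cells at 37 °C. Concentration-dependent ATP loss was fitted with the Hill equation to give AC50.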

[17] = Cell Viability - Mesenchymal (AID 546); details: mesenchymal cells viability, qHTS; activity change, negative = cytotoxicity: at 91.7 µM (top of the series);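 note: cells exposed to compound for 40 hours before reading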
Method in brief: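 CellTiter-Glo luminescence (intracellular ATP, 20 min room temperature) after 40 hr compound exposure at 37 °C of 1000 glomerulus-derived human kidney mesenchymal cells/well; AC50 values obtained by fitting qHTS concentration-response data to the Hill equation.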

[18] = target: 3',5'-cyclic-AMP phosphodiesterase 4B (Homo sapiens) (UniProt Q07343); assay: qHTS Assay for Inhibitors of PDE-IV (AID 607; active = well fitted activation curve with a large enough effect in the main read-out, with a control signal flat, not every such curve was filed as active; note: % of control where 0% means no effect); details: HEK293 ACTOne CNG channel cells, membrane potential fluorescence; series mostly up to 22.9 µM
Method in brief: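 Cell-based read-out of cAMP via a modified cyclic nucleotide-gated channel and membrane potential dye (535/590 nm) in HEK293 cells expressing PDE4 endogenously. Compounds tested up to 22.9 uM final; 100 uM RO 20-1724 reference.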

[19] = Cellular Toxicity (caspase-3) HepG2 (AID 654); details: HepG2 caspase-3 activation, luminescence; series mostly up to 92.2 µM;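 note: cells exposed to compound for 16 hours before reading; 0% = DMSO alone and 100% = caspase signal from 100 µM tamoxifen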
Method in brief: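 Luminescent Caspase-Glo 3/7 readout after 16 hr compound exposure of human hepatocellular carcinoma HepG2 cells at 37 °C; qHTS concentration-response, normalized DMSO = 0%, 100 uM tamoxifen = 100%; AC50 by standard Hill equation.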

[20] = Cellular Toxicity (caspase-3) Jurkat (AID 655); details: Jurkat caspase-3 activation, luminescence; caspase-3 activation: at 92.2 µM (top of the series), DMSO = 0%, tamoxifen = 100%;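 note: cells exposed to compound for 16 h at 37 °C before reading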
Method in brief: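 5000 Jurkat cells/well; compound 16 hr, 37 °C; Caspase-Glo 3/7 added, 20 min RT; luminescence read. Norm: DMSO = 0%, tamoxifen 100 uM = 100%. AC50, Hill model.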

[21] = Cellular Toxicity (caspase-3) HUV-EC-C (AID 656); details: HUV-EC-C cells, caspase-3 activation (apoptosis); series mostly up to 92.2 µM
Method in brief: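 qHTS; HUV-EC-C, 1000 cells/well; 5 hr settle, 16 hr cmpd, 37°C; Caspase-Glo 3/7, 20 min RT; luminescence. Norm: DMSO = 0%, tamoxifen 100 uM = 100%. Hill-fit AC50.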

[22] = Cellular Toxicity (caspase-3) SHSY5Y (AID 657); details: SH-SY5Y caspase-3 activation; series mostly up to 91.7 µM;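 note: cells exposed to compound for 16 hours at 37 °C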
Method in brief: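 qHTS, SH-SY5Y, 1500 cells/well, 5 h pre-incubation 37 °C; compound 16 h 37 °C; Caspase-Glo 3/7 1 h RT; luminescence. Norm.: DMSO = 0, 10 uM staurosporine = 100%. Hill fit → AC50.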

[23] = Cellular Toxicity (caspase-3) BJ (AID 658); details: BJ fibroblasts, luminescence; Potency: caspase-3 activation; series mostly up to 91.7 µM;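 note: cells exposed to compound for 16 hours; 0% = DMSO basal and 100% = 10 µM staurosporine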
Method in brief: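 Caspase-Glo 3/7 luminescence, read 1 hr after reagent at room temperature, in normal BJ fibroblasts exposed 16 hours at 37 °C. AC50 values from Hill-equation concentration-response, scaled between DMSO basal and 10 uM staurosporine as 100%.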

Glucocorticoid receptor (Homo sapiens), sequence (P04150 whole entry, looked up, the tested form may be a part): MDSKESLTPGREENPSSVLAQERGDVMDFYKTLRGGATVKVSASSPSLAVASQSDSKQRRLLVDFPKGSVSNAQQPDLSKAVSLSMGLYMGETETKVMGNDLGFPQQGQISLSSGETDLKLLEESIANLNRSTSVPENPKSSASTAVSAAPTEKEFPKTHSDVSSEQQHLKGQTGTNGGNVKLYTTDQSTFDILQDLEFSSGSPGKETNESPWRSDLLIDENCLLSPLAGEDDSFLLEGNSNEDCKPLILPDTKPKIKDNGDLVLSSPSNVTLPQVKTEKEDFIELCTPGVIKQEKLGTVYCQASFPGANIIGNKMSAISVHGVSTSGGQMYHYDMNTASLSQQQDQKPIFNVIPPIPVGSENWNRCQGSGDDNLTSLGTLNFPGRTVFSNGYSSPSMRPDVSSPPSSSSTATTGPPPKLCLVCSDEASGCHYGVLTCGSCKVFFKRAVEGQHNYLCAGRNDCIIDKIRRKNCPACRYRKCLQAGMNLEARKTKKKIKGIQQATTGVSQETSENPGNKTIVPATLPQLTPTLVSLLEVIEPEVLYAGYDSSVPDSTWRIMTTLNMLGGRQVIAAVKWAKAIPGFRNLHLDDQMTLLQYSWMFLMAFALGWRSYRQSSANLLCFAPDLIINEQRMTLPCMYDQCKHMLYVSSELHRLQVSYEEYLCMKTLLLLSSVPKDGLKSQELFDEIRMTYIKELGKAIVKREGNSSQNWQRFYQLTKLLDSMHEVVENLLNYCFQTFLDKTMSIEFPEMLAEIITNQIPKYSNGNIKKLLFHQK
Cytochrome P450 1A2 (Homo sapiens), sequence (P05177 whole entry, looked up): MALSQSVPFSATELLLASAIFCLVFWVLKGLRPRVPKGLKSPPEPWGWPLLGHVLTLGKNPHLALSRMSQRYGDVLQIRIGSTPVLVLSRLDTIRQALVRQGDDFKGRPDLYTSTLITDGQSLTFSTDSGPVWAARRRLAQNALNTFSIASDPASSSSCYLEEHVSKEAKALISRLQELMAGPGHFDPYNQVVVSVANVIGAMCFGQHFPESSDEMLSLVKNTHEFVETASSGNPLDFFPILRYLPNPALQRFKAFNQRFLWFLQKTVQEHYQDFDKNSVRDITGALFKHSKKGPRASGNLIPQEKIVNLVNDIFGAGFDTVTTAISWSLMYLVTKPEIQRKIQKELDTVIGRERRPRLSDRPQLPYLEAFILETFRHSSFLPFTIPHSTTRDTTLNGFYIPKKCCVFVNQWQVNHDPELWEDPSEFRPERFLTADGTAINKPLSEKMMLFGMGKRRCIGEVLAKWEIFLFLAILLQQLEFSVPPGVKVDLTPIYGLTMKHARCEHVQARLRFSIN
Lysosomal acid glucosylceramidase (Homo sapiens), sequence (P04062 whole entry, looked up): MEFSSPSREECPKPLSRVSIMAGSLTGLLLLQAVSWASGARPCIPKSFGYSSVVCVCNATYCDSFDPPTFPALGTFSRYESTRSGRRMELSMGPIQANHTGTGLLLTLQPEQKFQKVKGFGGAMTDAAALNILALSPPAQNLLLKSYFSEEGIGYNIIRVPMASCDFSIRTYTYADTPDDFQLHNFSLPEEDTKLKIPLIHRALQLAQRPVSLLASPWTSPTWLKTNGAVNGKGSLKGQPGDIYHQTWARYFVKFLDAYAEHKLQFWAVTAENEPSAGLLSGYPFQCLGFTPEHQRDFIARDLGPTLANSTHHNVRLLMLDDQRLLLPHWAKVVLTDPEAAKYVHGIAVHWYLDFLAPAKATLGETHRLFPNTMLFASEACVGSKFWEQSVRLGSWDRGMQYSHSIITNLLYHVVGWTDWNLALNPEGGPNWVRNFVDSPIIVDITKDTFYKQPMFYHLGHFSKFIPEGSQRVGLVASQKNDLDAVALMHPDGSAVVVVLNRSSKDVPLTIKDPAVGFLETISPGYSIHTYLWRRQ
3',5'-cyclic-AMP phosphodiesterase 4B (Homo sapiens), sequence (Q07343 whole entry, looked up): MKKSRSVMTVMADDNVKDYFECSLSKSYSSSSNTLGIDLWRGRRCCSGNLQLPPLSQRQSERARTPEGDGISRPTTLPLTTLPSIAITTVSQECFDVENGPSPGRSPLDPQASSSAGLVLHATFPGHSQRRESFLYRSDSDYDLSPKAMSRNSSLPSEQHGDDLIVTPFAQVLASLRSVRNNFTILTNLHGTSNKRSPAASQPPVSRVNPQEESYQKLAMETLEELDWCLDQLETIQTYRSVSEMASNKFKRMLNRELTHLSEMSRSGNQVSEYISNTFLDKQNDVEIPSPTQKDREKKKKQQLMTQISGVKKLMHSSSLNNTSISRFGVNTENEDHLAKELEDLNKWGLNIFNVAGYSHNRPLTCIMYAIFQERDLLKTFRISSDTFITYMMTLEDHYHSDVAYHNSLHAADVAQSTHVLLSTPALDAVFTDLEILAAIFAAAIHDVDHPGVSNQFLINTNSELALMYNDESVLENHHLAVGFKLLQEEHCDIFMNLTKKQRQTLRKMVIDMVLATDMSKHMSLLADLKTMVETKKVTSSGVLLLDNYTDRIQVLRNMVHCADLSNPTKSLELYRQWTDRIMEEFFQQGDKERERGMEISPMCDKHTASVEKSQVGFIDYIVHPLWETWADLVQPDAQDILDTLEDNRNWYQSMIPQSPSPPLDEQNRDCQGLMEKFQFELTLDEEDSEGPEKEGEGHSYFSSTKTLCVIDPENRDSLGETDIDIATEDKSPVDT

CC(CCC(=O)O)(c1ccc(O)cc1)c1ccc(O)cc1
inactive: Potency [1] > 11.4 µM | Potency [2] | Potency [3] > 92 µM | Potency [4] > 92 µM | Potency [5] > 92 µM | Potency [6] > 92 µM | Potency [7] > 92 µM | activity change, negative = inhibition [8] 6.62% | activity, negative = inhibition [9] -4.62% | Potency [10] > 46 µM | Potency [11] > 9.22 µM | Potency [12] | activity change, negative = cytotoxicity [13] 8.91% | Potency [14] | Potency [15] | Potency [16] | Potency [17] | Potency [18] | Potency [19] | Potency [20] | Potency [21] | Potency [22] | Potency [23]
